# SARS PLpro yeast = blocks SARS-CoV papain-like protease in a yeast assay. hit rate 0.19% among 330,000. Potency, µM (top dose mostly 32.9 µM), inactives show at the highest dose activity, positive = growth rescue, usual class: activators. S. cerevisiae expressing SARS-CoV PLpro, growth rescue. AID 485353; calls by dose curve; further: potency means the concentration at half of the fitted maximal effect; 0% is about no effect; nearly all actives have a fitted effect of over 55% in size
# AMA1 RON2 block = disrupts binding of P. falciparum AMA1 to RON2. AlphaScreen AMA1-biotinylated RON2 peptide binding. AID 720542. hit rate 0.2% among 360,000. Potency, µM (top dose mostly 58.2 µM), for the others: at the highest dose activity change, negative = inhibition, most hits filed as inhibitors;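 further: potency means the concentration at half of the fitted maximal effect; 0% = vehicle wells and -100% = peptide control; nearly all actives have a fitted effect of over 45% in size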
#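 AMA1 (3D7) with his tag at 25 nM final met compounds first, then biotinylated RON2 peptide at 25 nM; detection used donor plus acceptor beads, 10 µg/mL apiece, read by AlphaScreen after 30 min at room temperature.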
# Shiga toxin inh = inhibitors of Shiga toxin in Vero cells; Vero cells, Shiga toxin protein synthesis inhibition reporter; inhibition, % at 38.7 µM; hit rate 9.2% among 290,000; in the data active means inhibition mostly above about 28%, no sharp cut-off; inactive means mostly below about 43%; further: 0% is about no effect
# CHX counter = counter-screen hit for Shiga toxin inhibitors, cycloheximide | cell reporter, cycloheximide protein synthesis inhibition counterscreen | max response, % | hit rate 12% among 300,000 | AID 2314; in the data active means max response mostly above about 13%, no sharp cut-off; inactive means mostly below about 14%; further: read at 38.3 µM for the half of the compounds with a filed dose; 0% is about no effect
# AmpC inh detg = AmpC beta-lactamase inhibition with detergent present | P00811 | AmpC hydrolysis of nitrocefin, absorbance 480 nm, 0.01% Triton | Potency, µM (series often up to 114 µM), without a hit: at the top dose activity change, negative = inhibition, usual class: inhibitors | hit rate 0.041% among 370,000;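 further: potency means the concentration at half of the fitted maximal effect; 0% = no-compound wells and -100% = no-enzyme wells; nearly all actives have a fitted effect of over 25% in size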
# Target sequence (P00811 whole entry, looked up): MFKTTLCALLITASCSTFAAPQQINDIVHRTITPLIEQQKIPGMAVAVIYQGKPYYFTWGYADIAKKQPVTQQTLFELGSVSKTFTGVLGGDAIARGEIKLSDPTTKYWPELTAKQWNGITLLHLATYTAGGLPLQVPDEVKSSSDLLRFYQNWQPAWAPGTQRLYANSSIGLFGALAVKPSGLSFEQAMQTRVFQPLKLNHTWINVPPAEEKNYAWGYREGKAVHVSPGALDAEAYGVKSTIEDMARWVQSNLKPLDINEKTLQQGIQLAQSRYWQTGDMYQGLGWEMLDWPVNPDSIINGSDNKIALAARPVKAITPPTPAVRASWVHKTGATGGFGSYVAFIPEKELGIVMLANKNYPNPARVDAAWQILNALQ
#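 20 mM phosphate pH 7.0 + 0.01% (detergent screen) or 0.0001% Triton X-100; 5.3 nM AmpC reagent; cpd preinc 15 min RT; nitrocefin (800 uM stock) to start; A480 q20 s × 4 min; Activity was normalised to no-enzyme and no-compound control wells.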
# AmpC no deterg = AmpC beta-lactamase inhibition without detergent; AmpC nitrocefin hydrolysis, absorbance 480 nm, 0.0001% Triton; hit rate 0.52% among 330,000; Potency, µM (top dose mostly 57.1 µM), inactives show at the top dose activity change, negative = inhibition, actives largely listed as inhibitors; P00811; AID 485341;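 further: potency means the concentration at half of the fitted maximal effect; plate controls were no compound for no effect and no enzyme for full effect; nearly all actives have a fitted effect of over 20% in size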
#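 20 mM phosphate pH 7.0 + 0.01% (detergent screen) or 0.0001% Triton X-100; 5.3 nM AmpC reagent; cpd preinc 15 min RT; nitrocefin (800 uM stock) to start; A480 q20 s × 4 min; Activity was normalised to no-enzyme and no-compound control wells.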
# Numbers without * were called inactive; ? = inconclusive; nt = no result shown; + = active, no number; [ ] = remark or other dose. Many of the other results were omitted from the sample, so hits are more common in it than they were. Unless noted, the call rests on the fitted dose curve; in most records, active means well fitted curve in the direction sought with a large enough effect; inconclusive means small, poorly fitted or top-dose-only effect, or another doubt; inactive means no such curve, though single readings can be large; an effect the other way counts as inactive or inconclusive.
SMILES,SARS PLpro yeast,AMA1 RON2 block,Shiga toxin inh,CHX counter,AmpC inh detg,AmpC no deterg
O=C(CCCn1c(=O)[nH]c2cc(Cl)ccc2c1=O)NC1CCCCCC1,1.5%,-1.7%,-7.2,-3.7,-17.3%,-26.8%
CCCCNC(=O)NNC(=O)c1ccoc1C,3.3%,-7.1%,61.7*,53.2*,2.9%,-6.9%
CCOc1ccc(CCNC(=O)CS(=O)(=O)Cc2nc(-c3cccc(Cl)c3)oc2C)cc1,nt,nt,nt,nt,6.2%,nt
COc1ccc(OC)c(NC(=O)c2cccc(NC(=O)c3ccccc3)c2)c1,-5.6%,-5.7%,20.9,5.9,-14.0%,-34.8%
CC(=O)[C@@H]1[C@@H]2C(=O)N(C3CCCCC3)C(=O)[C@@H]2C2c3ccccc3C=CN21 (stereo not given in full),-2.5%,nt,19.2,9.4,?,15.9%
C=CCn1c(SCC(=O)Nc2cc3oc4ccccc4c3cc2OC)nnc1-c1cnccn1,-1.7%,3.2%,-3.6,-1.9,-8.7%,68.3%
C/C(=N\Nc1nc(C(C)(C)C)cs1)c1ccccc1,-8.5%,24.3%,134.5*,57.3*,-2.0%,-28.4%
Cc1ccc(-c2ccc(SCC(=O)Nc3ccc4c(c3)OCCO4)nn2)cc1,-8.6%,6.7%,21.6*,28.4*,-13.0%,-18.9%
CC(Sc1nnc(NC2CCCCC2)s1)C(=O)Nc1ccc2c(c1)C(=O)c1ccccc1C2=O (stereo not given),-3.8%,-3.5%[11.6 µM],75.6*,26.5*,-9.6%,-21.6%
Cc1ccccc1OCc1nc2ccccc2[nH]1,-3.5%,-7.2%,62.0*,56.8*,2.6%,-13.6%
COc1cc(C(=O)N2CCCN(c3nc4cc(C)ccc4cc3C#N)CC2)cc(OC)c1OC,3.7%,5.6%,-7.6,10.1,-6.5%,137.7%
N#C/C(=C/c1cn[nH]c1-c1ccc(Br)cc1)C(=O)O,8.6%,1.7%,-7.2,7.4,?,-32.0%
O=C(NCCc1ccc(Cl)cc1)c1cc2c(s1)-c1ccccc1OC2,nt,nt,nt,nt,-2.4%,nt
CC(=O)N1N=C(c2ccc(Cl)cc2)CC1c1ccco1 (stereo not given),-0.7%,11.2%,-7.3,7.1,0.7%,29.3%
FC(F)Oc1ccc(N=C2SCC3CCCCN23)cc1 (stereo not given),1.0%,2.8%,131.2*,52.8*,2.5%,29.0%
O=C1OCCC1Sc1nc2ccccc2c(=O)n1Cc1ccc(F)cc1 (stereo not given),12.9%,65.2%,-6.3,2.7,-10.5%,-47.4%
O=C(C[n+]1cc(-c2ccc(F)cc2)n2c1CCC2)Nc1nc(-c2ccc(F)cc2)cs1,-2.0%,10.5%[2.32 µM],14.0,-1.4,?,113.3%
COc1ccc(CCNC(=O)C2COc3ccccc3O2)cc1OC (stereo not given),nt,6.0%,nt,nt,nt,nt
CC(=O)NNc1ncnc2c1cnn2-c1ccc(C)cc1,-6.2%,114.0%,85.7*,36.7*,1.4%,-2.2%
CN(C)c1ccc(/C=N/NC(=O)c2cnc3ccccc3c2)cc1,-0.1%,17.6%,4.1,-0.1,-7.3%,-26.9%
N#Cc1nc(-c2ccccc2Cl)oc1N1CCOCC1,-5.6%,0.9%,17.6,16.5*,-1.6%,-25.5%
C/C(=N\NC(=O)c1ccc2c(c1)OCO2)c1cccnc1,-0.7%,35.5%,89.7*,36.8*,6.2%,1.9%
Cc1nc(N)sc1C(=O)N/N=C/c1c[nH]c2ccccc12,-2.2%,20.6%,37.9,21.1*,9.4%,-17.0%
O=C(O)c1c(NC(=O)c2cccc3ccccc23)sc2c1CCC2,-25.1%,-7.6%,15.7,-2.4,-4.9%,-30.9%
Cn1nc(-c2ccccc2)cc1NC(=O)C1CCCCC1,-1.4%,0.0%,58.9,40.8*,-10.0%,6.8%
SMILES,SARS PLpro yeast,AMA1 RON2 block,Shiga toxin inh,CHX counter,AmpC inh detg,AmpC no deterg
COc1ccc(CC(=O)NNc2ncnc3c2cnn3-c2ccc(C)cc2)cc1OC,21.5%,34.4%,32.9,15.3*,-2.7%,-7.3%
O=C1CCN(CCc2ccccc2)CCN1[C@H](CSc1ccc(Br)cc1)c1ccccc1,3.4%,-4.9%,-3.3,-2.1,4.1%,8.0%
CC(C)(C)Nc1ncnc2sc(-c3ccccc3)cc12,-0.1%,31.8%,28.9,11.1,-0.6%,-37.3%
CCOC(=O)C1CCN(C(=O)c2ccc(N(C)S(C)(=O)=O)cc2)CC1,7.1%,7.0%,15.3,0.8,1.3%,-6.9%
O=C(NCc1cccnc1)c1cccc(S(=O)(=O)N2CCCCC2)c1,-4.7%,-0.8%,16.5,-2.8,-13.6%,-13.5%
N#CCN(N=Nc1ccccc1)c1ccccc1,6.7%,-12.5%,70.9*,37.7*,4.3%,-15.5%
O=C(Cc1ccc(-c2ccccc2)cc1)Nc1ccccn1,-2.7%,-11.6%,88.2*,39.8*,-6.8%,-45.0%
CCOC(=O)C1CCN(C(=O)c2c(-c3c(Cl)cccc3Cl)noc2C)CC1,0.0%,30.1%,26.4,-4.0,-11.2%,9.3%
Cn1ncc(Cl)c1C(=O)N1CCN(C23CC4CC(CC(C4)C2)C3)CC1,-3.0%,23.2%,-3.0,6.9,-9.4%,90.6%
Fc1ccc(NC(=S)N2N=CCC2c2ccccc2)cc1 (stereo not given),1.5%,16.6%,61.0*,80.2*,-4.8%,12.4%
CCCOc1ccc(-c2csc(N)n2)cc1[N+](=O)[O-],-98.3%,-3.8%,+,45.0*,-8.8%,-28.1%
COC1CC(C)C(OC)c2cc(O)cc(c2O)NC(=O)C(C)=CC=CC(C)C(OC(N)=O)C(C)=CC(C)C1OC (stereo not given),nt,-3.7%,nt,nt,nt,nt
COc1ccc(N=Cc2c(OC)ccc3ccccc23)cc1,nt,-15.8%,nt,nt,nt,nt
CC(C)(C)C(=O)Nc1nc(-c2ccc3c(c2)OCO3)cs1,-1.6%,-7.8%,51.2*,23.7*,?,-18.8%
O=C(CCN1C(=O)C2CCCCC2C1=O)Nc1nc(-c2ccccc2)cs1 (stereo not given),-0.7%,-7.3%,59.2,17.1*,5.8%,-15.8%
CCCSc1oc(-c2cccs2)nc1S(=O)(=O)c1ccc(C)cc1,nt,nt,nt,nt,12.9%,nt
O=C(CNCc1ccc(Cl)cc1)N1CCc2ccccc2C1,1.7%,-14.8%,25.1,7.6,?,0.8%
Cc1ccc(OCCC(=O)OCC(=O)Nc2cc(S(=O)(=O)N(C)C)ccc2C)cc1,-2.2%,7.9%,5.0,8.3,-10.5%,35.1%
CN(C(=O)COc1nc2ccccc2s1)c1ccccc1,nt,nt,23.4*,10.6,nt,nt
CCOc1ccccc1NC(=O)N1CCc2ccccc2C1,-6.7%,-7.0%,22.3,18.7*,6.4%,-12.5%
COc1ccc(C(=O)NC(=S)N2CCC(C)CC2)cc1Br,1.8%,33.7%,29.3*,17.7*,4.7%,-6.2%
Cc1cc(NC(=O)c2ccccc2)no1,-0.6%,0.8%,73.0*,50.7*,-12.2%,-16.5%
O=C(N/N=C/c1cc(Cl)ccc1O)c1ccccc1Br,-27.3%,98.8%,27.3*,39.6*,5.3%,-31.4%
Cc1cc(NC(=O)Cc2ccc(Br)cc2)no1,-2.1%,0.0%,17.9,5.1,-0.3%,-18.6%
Cc1ccnc(NC(=O)Cc2ccc(-c3ccccc3)cc2)c1,-4.9%,-8.2%,79.6*,72.2*,-2.5%,-52.3%

# Assay outcomes from PubChem BioAssay.
